Screening results: PubChem BioAssay, National Center for Advancing Translational Sciences (NCATS)
Only some compounds are listed: those with a hit (about 17% of all), similar ones and a draw of the others.
ATXN2 expr inh: Primary qHTS for Inhibitors of ATXN expression; HEK-293 ATXN2-luciferase reporter, luminescence, 24 h; Potency, µM (series often up to 57 µM), for the others: top-dose activity change, negative = inhibition, actives largely listed as inhibitors; 360,000 tested, 0.72% active; further: on the % scale 0 is the no-effect control and ±100 the full control effect; nearly all actives have a fitted effect of over 55% in size
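ATXN2-luciferase reporter cells (luciferase flanked by upstream and downstream ATXN2 gene portions) were treated 24 h at 37 °C with compounds at up to 57 uM. SteadyGlo luminescence gave expression; GF-AFC fluorescence gave viability.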
TGFb inhibitor: qHTS for Inhibitors of TGF-b | 410,000 tested, 1.2% active | HepG2 CAGA-GFP TGF-b/SMAD3 reporter, GFP fluorescence, 18 h; TGF-beta stimulated, 500 pg/mL final | Potency, µM (highest dose often 46.1 µM), for inactives: at the highest dose activity, negative = inhibition, usual class: inhibitors; further: on the % scale 0 is the no-effect control and ±100 the full control effect; nearly all actives have a fitted effect of over 65% in size
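HEPG2 CAGA-GFP cells (1000/well, DMEM with 1% FBS) were pre-incubated 2 h at 37 degrees C, given compound by pin tool, then stimulated with TGF-beta at 500 pg/mL final for 18 h before per-cell GFP fluorescence imaging.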
TDP1 cell noCPT: qHTS for Inhibitors of human tyrosyl-DNA phosphodiesterase 1 (TDP1): qHTS in cells in absence of CPT; DT40 Tdp1-/- hTDP1 cells, no CPT, ATP luminescence, 48 h; 420,000 tested, 15% active; Potency, µM (doses to about 46.2 µM), without a hit: at the top dose activity change, negative = growth inhibition, hits mostly inhibitors; AID 686978, 2013; further: on the % scale 0 is the no-effect control and ±100 the full control effect; nearly all actives have a fitted effect of over 55% in size
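Readout: luminescence from CellTiter-Glo after 30 min in the dark at RT. Cells: DT40 Tdp1-/- with stable hTDP1, 400/well. Exposure: compounds alone, ≥48 hr, 37 °C.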
ATXN viability: Viability Counterscreen for Primary qHTS for Inhibitors of ATXN expression. 400,000 tested, 0.49% active. Potency, µM (highest dose often 56.7 µM), hits mostly cytotoxic. S2 cells (HEK-293 line with an ATXN2-luciferase reporter) viability, CellTiter-Fluor protease fluorescence, 24 h; further: nearly all actives have a fitted effect of over 40% in size
HepG2 tox: qHTS for Inhibitors of TGF-b: Cytotox Counterscreen; HepG2 CAGA-GFP viability, ATP luminescence, 18 h; Potency, µM (highest dose often 46.1 µM), for the others: at the top dose activity change, negative = cytotoxicity, hits mostly cytotoxic; 410,000 tested, 0.76% active; AID 588856, 2011
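CellTiter-Glo luminescence gave cytotoxicity after 18 hours at 37 degrees C. The cells were HepG2 CAGA-GFP in 1% FBS DMEM, stimulated with 500 pg/mL TGF-beta after compound addition. %Activity was normalised to no-cell wells (complete cell-killing) and DMSO (no toxicity), and curves were fitted and classified.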
TDP1 cell CPT: qHTS for Inhibitors of human tyrosyl-DNA phosphodiesterase 1 (TDP1): qHTS in cells in presence of CPT; 420,000 tested, 12% active; Potency, µM (highest dose often 46.2 µM), without a hit: at the top dose activity change, negative = growth inhibition, hits mostly inhibitors; chicken DT40 Tdp1-/-;hTDP1 cells + 20 nM CPT, ATP luminescence, 48 h; AID 686979, 2013; further: on the % scale 0 is the no-effect control and ±100 the full control effect; nearly all actives have a fitted effect of over 55% in size
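Chicken DT40 Tdp1-/- cells complemented with human TDP1, 400 cells/well, exposed to compounds plus 20 nM camptothecin for at least 48 h at 37 C; viability read as ATP content by CellTiter-Glo luminescence.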
* hit, by the source's call; i = inactive; ? = inconclusive; · = not tested or not shown; [ ] = another dose, or the depositor's remark. The call rests on the fitted dose curve; in most records, active means well fitted curve in the direction sought with a large enough effect; inconclusive means small, poorly fitted or top-dose-only effect, or another doubt; inactive means no such curve, though single readings can be large; an effect the other way counts as inactive or inconclusive. Potency means the concentration at half of the fitted maximal effect.

SMILES	ATXN2 expr inh	TGFb inhibitor	TDP1 cell noCPT	ATXN viability	HepG2 tox	TDP1 cell CPT
CCN(CC)CCCNC(=O)c1cc(-c2ccc(Cl)c(Cl)c2)on1	?	?	23µM*	?	16µM*	21µM*
N#Cc1nc(NCC(F)F)nc(Nc2cc(F)cc(F)c2)n1	11µM*	16µM*	·	?	-79%	·
CC(C)(C)NC(=O)C(c1ccc(O)cc1)N(Cc1ccco1)C(=O)CCC(=O)Nc1ccccn1 (stereo unspecified)	17%	2%	-1%	i	9%	-20%
Cc1c(C(=O)Nc2ccncc2)sc2nc(-c3ccc(F)cc3)cn12	-20%	-25%	5.2µM*	?	-35%	7.3µM*
COc1ccccc1N1CCN(C(=O)c2ccc(Nc3nc4ccccc4n4nnnc34)cc2)CC1	9%	1%	?	i	-16%	9.2µM*
Cc1ccc(CSc2nc3ccncc3n2Cc2nc(-c3ccccc3C)oc2C)cc1	-14%	?	?	?	-62%	?
O=C1[C@@H]2Cc3c([nH]c4ccccc34)C(c3ccc([N+](=O)[O-])cc3)N2C(=O)CN1C1CC1 (stereo partly specified)	·	-7%	4.6µM*	i	-16%	2.6µM*
NS(=O)(=O)c1ccc(NC(=O)CSc2nnc3n2CCCCC3)cc1	·	0%	7%	i	-25%	13%
Cc1cc(C)c2c(=O)cc(C(=O)Nc3ccc(S(=O)(=O)Nc4nc(C)cc(C)n4)cc3)oc2c1	7%	23%	?	i	0%	12%
NC(=S)NN=C1CCCCCCCCCC1	?	?	10µM*	?	-35%	3.7µM*
COc1ccc(OCC(O)CNS(=O)(=O)c2cccc(Cl)c2)cc1 (stereo unspecified)	-2%	-18%	?	i	-14%	?
Cc1ccc(S(=O)(=O)Cc2ccc(C(=O)N3CCN(c4cccc(Cl)c4)CC3)o2)cc1	?	?	0.65µM*	?	-20%	0.65µM*
COc1ccccc1C(=O)Nc1nc(-c2ccc(S(=O)(=O)N3CCOCC3)cc2)cs1	14µM*	-7%	2.3µM*	?	-23%	2.6µM*
O=C(NC1CCCCC1)C(CCc1ccccc1)N1CCc2ccccc2C1 (stereo unspecified)	13%	10µM*	21µM*	i	-12%	21µM*
COc1ccc(OC2CCN(S(=O)(=O)c3ccc(OC)c(OC)c3)CC2)cc1	?	-23%	?	i	11µM*	?
COc1ccc([N+](=O)[O-])cc1NCc1ccccc1C	-26%	16%	-27%	i	-37%	-20%
CC(C)c1nc2oc3c(N4CCNCC4)ncnc3c2c2c1CCC2	-5%	7%	17%	i	0%	-14%
COc1ccc(-c2ccc(N(C)C)cc2)cc1C1C2C=CCC(C)C2C(=O)N1Cc1ccccc1 (stereo unspecified)	·	-2%	·	·	11%	·
COCc1nc2ccccc2n1Cc1ccc(C(C)(C)C)cc1	2%	10µM*	26µM*	?	-59%	21µM*
